High-throughput results: PubChem BioAssay, National Center for Advancing Translational Sciences (NCATS)
HT1080 IDH1KD tx = toxicity to HT-1080 IDH1 knockdown cells (counter line); HT-1080 IDH1 knockdown viability, ATP luminescence, 48 h; Potency, µM (top dose mostly 46.1 µM), for the others: top-dose activity, negative = toxicity, most hits filed as cytotoxic; actives 2% (n = 360,000);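 also: potency is read from the fitted curve at half-maximal effect; 0% = DMSO wells and -100% = cell-free medium wells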
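Viability of IDH1-knockdown HT-1080 fibrosarcoma cells was assessed by CellTiter-Glo after 48 h at 37 °C with titrated compound; concentration-effect curves were classified by fit quality and response size.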
IL1B secr inh = inflammasome signaling inhibition, IL-1 beta readout; THP-1 LPS/ATP IL-1B secretion, AlphaLISA, 16 h; stronger effect = lower value; activity change, % at 57.5 µM; actives 4.7% (n = 360,000); in the data active = activity change below about -50%; inconclusive = mostly about -30% to -49%
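THP-1 cells pretreated 1 hr with compounds (up to 57.5 uM final), then stimulated with LPS (250 ng/mL final) plus ATP (1.25 mM final); secreted IL-1B measured by AlphaLISA after 16 hr, decreased signal indicating inhibition.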
ALOX12 inh = ALOX12 (human) lipoxygenase inhibition; purified 12hLO, xylenol orange hydroperoxide absorbance; Potency, µM (top dose mostly 108 µM), without a hit: top-dose activity change, negative = inhibition, actives largely listed as inhibitors; actives 1.1% (n = 580,000); P18054; also: potency is read from the fitted curve at half-maximal effect
Target sequence (P18054 whole entry, looked up): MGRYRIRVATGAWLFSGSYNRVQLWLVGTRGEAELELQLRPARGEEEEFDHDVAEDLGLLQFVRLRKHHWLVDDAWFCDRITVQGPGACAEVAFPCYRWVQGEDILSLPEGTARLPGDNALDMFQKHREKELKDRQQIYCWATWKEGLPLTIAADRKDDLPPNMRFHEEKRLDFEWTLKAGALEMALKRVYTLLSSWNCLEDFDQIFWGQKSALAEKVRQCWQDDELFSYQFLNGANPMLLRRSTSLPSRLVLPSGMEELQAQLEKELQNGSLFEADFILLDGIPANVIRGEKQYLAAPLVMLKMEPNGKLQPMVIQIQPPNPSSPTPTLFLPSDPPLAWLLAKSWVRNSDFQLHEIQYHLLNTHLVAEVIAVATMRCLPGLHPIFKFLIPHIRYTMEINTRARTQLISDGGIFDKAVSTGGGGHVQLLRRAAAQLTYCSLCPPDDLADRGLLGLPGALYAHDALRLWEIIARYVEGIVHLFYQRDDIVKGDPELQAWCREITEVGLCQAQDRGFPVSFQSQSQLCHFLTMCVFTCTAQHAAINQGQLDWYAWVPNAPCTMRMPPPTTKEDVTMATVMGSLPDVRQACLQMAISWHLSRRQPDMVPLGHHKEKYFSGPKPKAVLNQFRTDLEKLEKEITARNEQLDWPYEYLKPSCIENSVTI
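Purified human 12hLO (150 nM final) in 25 mM Hepes, 0.01% Triton X-100, pH 7.0 was preincubated 15 min at room temperature with compound. Then 40 uM arachidonic acid was added, 30 min. Hydroperoxide was read by Fe-XO absorbance ratio 573/405 nm.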
TDP1 cell noCPT = qHTS for Inhibitors of human tyrosyl-DNA phosphodiesterase 1 (TDP1): qHTS in cells in absence of CPT | Potency, µM (titrated, usually from 46.2 µM), without a hit: at the highest dose activity change, negative = growth inhibition, usual class: inhibitors | DT40 Tdp1-/- hTDP1 cells, no CPT, ATP luminescence, 48 h | actives 15% (n = 420,000); also: potency is read from the fitted curve at half-maximal effect; nearly all actives have a fitted effect of over 55% in size
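Chicken DT40 Tdp1-/- cells complemented with human TDP1, screened without camptothecin (DMSO vehicle only), 400 cells/well. Compounds pin-transferred, cells incubated at 37 °C for at least 48 hr. Growth read as ATP-dependent luminescence (CellTiter-Glo, 30 min at RT).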
TDP1 cell CPT = growth inhibition of DT40 Tdp1-/-;hTDP1 cells with camptothecin (screen for TDP1 inhibitors) | chicken DT40 Tdp1-/-;hTDP1 cells + 20 nM CPT, ATP luminescence, 48 h | Potency, µM (top dose mostly 46.2 µM), without a hit: at the highest dose activity change, negative = growth inhibition, most hits filed as inhibitors | actives 12% (n = 420,000) | AID 686979; also: potency is read from the fitted curve at half-maximal effect; nearly all actives have a fitted effect of over 55% in size
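Chicken DT40 Tdp1-/- cells complemented with human TDP1, 400 cells/well, exposed to compounds plus 20 nM camptothecin for at least 48 h at 37 C; viability read as ATP content by CellTiter-Glo luminescence.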
HT1080-NT tox = kills 2HG-producing HT-1080-NT fibrosarcoma cells. HT-1080-NT fibrosarcoma viability, CellTiter-Glo ATP luminescence, 48 h. Potency, µM (highest dose often 46.1 µM), inactives show at the highest dose activity, negative = less viability, actives largely listed as cytotoxic. actives 1.6% (n = 360,000). AID 686970;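 also: NT is the 2HG producing partner of a matched IDH1 knockdown line; potency is read from the fitted curve at half-maximal effect; 0% = DMSO-treated cells and -100% = media-only wells without cells; nearly all actives have a fitted effect of over 55% in size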
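A 48-hour cytotoxicity screen used HT-1080-NT cells plated 2 hours before compound delivery. ATP-based CellTiter-Glo luminescence measured viability, normalized to DMSO and no-cell controls.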
Active calls of the source: *; i = inactive; ? = inconclusive; nt = not tested or not shown. This is one part of a sample in which hits are shown more often than they occur. Unless noted, calls follow the shape of the dose curve; as a rule, active = well fitted curve in the direction sought with a large enough effect; inconclusive = small, poorly fitted or top-dose-only effect, or another doubt; inactive = no such curve, though single readings can be large; an effect the other way counts as inactive or inconclusive. Unless noted, % is scaled to controls: 0 for no effect and ±100 for the full control effect.

SMILES	HT1080 IDH1KD tx	IL1B secr inh	ALOX12 inh	TDP1 cell noCPT	TDP1 cell CPT	HT1080-NT tox
O=C(/C=C/c1ccc(-c2ccccc2[N+](=O)[O-])o1)c1ccccc1	-25.9%	-66.7*	-9.0%	23.1µM*	?	-28.3%
CN(CC(=O)NCCCN1CCOCC1)S(=O)(=O)c1ccc(Cl)cc1	-1.6%	-3.3	2.5%	-0.4%	5.0%	-1.8%
Cn1c(=O)c2c(nc(CN3CCc4ccccc4C3)n2CC(=O)c2ccccc2)n(C)c1=O	?	10.2	-2.8%	25.9µM*	18.4µM*	?
Cc1nc(C(=O)NC2CCCCC2)sc1C1(C)CC(c2cccc([N+](=O)[O-])c2)=NO1 (stereo unspecified)	0.5%	1.9	13.5%	23.1µM*	?	2.5%
CCOc1cccc(CNC(=O)c2c(OC)cc(=O)n3c2CCCC3)c1	nt	nt	32.0%	nt	nt	nt
Cc1cccn2c(=O)c3cc(C(=O)NCc4ccco4)c(=N)n(C4CCCC4)c3nc12	9.5%	29.0	-21.4%	23.1µM*	?	15.5%
CCOc1ccc(CN2CCc3nc(Nc4ccc(OC)cc4OC)ncc3C2)cc1	nt	nt	-13.1%	?	20.6µM*	nt
CCn1c(=O)cc(SCC(=O)NCc2cccnc2)c2ccccc21	-3.2%	18.4	-3.2%	-23.4%	-6.1%	-1.0%
NCC(=O)Nc1ccccn1	nt	nt	27.8%	nt	nt	nt
O=C(N/N=C/c1cccnc1)c1cccc(NC(=O)c2ccc(Cl)cc2)c1	-9.1%	10.8	nt	-4.3%	-1.6%	-0.5%
CC1=CC(C)C(COC(=O)C[N+]2(C)CCOCC2)C(C)C1 (stereo unspecified)	nt	nt	20µM*	nt	nt	nt
CC12CCC(=O)N1C(C(=O)Nc1ccc(Cl)c(Cl)c1)CS2 (stereo unspecified)	-19.6%	-50.1*	?	-26.2%	14.1%	-15.2%
O=C(CSc1nnc(CCc2ccccc2)n1-c1ccc(Cl)cc1)c1ccccc1	2.8%	-63.7*	?	23.1µM*	?	4.3%
O=C(CNC(=O)c1cc(=O)[nH]c2ccccc12)NC1CC1	nt	nt	12.3%	nt	nt	nt
COCCCn1c(SCC(=O)Nc2ccc(F)cc2)nc2c(sc3ccccc32)c1=O	nt	nt	0.0%	5.8µM*	14.6µM*	nt
COc1ccccc1CNCc1ccc2c(c1)OCO2	1.2%	-21.5	-1.8%	?	-16.9%	-1.1%
CCOc1ccccc1CN(CCc1ccc2c(c1)OCO2)Cc1cc(OC)c(OC)cc1OC	nt	nt	?	4.11µM*	6.51µM*	nt
COc1ccc2nc(C)cc(Sc3nc4ccccc4s3)c2c1	23.1µM*	-99.3*	-8.0%	9.2µM*	9.2µM*	10.3µM*
Cc1ccc(C(=O)/C=C/c2ccc(-c3ccccc3Cl)o2)cc1	nt	nt	7.08µM*	nt	nt	nt
CCN1CCN(C2(C(=O)NCCC3CCCCO3)Cc3ccccc3C2)CC1 (stereo unspecified)	nt	nt	54.9%	nt	nt	nt
CC(C)(C)Sc1ccc2nc3c(n2c1)CCCC3	-14.3%	-16.4	-0.6%	5.8µM*	20.6µM*	-13.1%
COc1ccc(CN(C(=O)c2ccc(-c3ccccc3)[nH]2)C(C(=O)NC(C)(C)C)c2ccncc2)cc1 (stereo unspecified)	14.6µM*	-83.3*	-8.8%	?	?	-21.6%
COc1ccc(C2/C=C\CN(S(=O)(=O)c3ccc(C)cc3)[C@H](Cc3ccccc3)C(=O)N2Cc2ccc(F)cc2)cc1 (stereo partly specified)	8.3%	12.4	nt	?	?	9.5%
COCCn1c(SCC(=O)c2c[nH]c3ccccc23)nc2cc(C(=O)NCC(C)C)ccc2c1=O	nt	nt	2.4%	-19.4%	?	nt
CCc1noc(-c2cn(C3CCN(C(=O)c4cc(F)ccc4F)C3)nn2)n1 (stereo unspecified)	nt	nt	6.5%	nt	nt	nt
SMILES	HT1080 IDH1KD tx	IL1B secr inh	ALOX12 inh	TDP1 cell noCPT	TDP1 cell CPT	HT1080-NT tox
O=C(/C=C/c1cn(-c2ccccc2)nc1-c1cccnc1)NCCN1CCOCC1	-0.4%	-17.3	-1.8%	?	-25.5%	4.2%
Cc1c(-c2ccccc2)oc2c(C(=O)OCC(=O)NC3CCC(C)CC3)cccc2c1=O (stereo unspecified)	nt	nt	7.2%	nt	nt	nt
O=C(Nc1ccc(Cl)c(S(=O)(=O)N2CCOCC2)c1)c1ccccc1-c1ccc(C(F)(F)F)cc1	-15.0%	-13.9	-7.0%	16.4µM*	?	-8.2%
COc1ccc(N2C(=O)CC(N3CCN(c4ccc(Cl)cc4)CC3)C2=O)cc1 (stereo unspecified)	-5.4%	-50.6*	-1.0%	10.9%	1.7%	-0.7%
COc1cc(C(=O)NCC(=O)N2CCN(S(=O)(=O)c3cc(C)ccc3C)CC2)cc(OC)c1OC	6.51µM*	91.1	0.8%	3.66µM*	5.8µM*	7.31µM*
C=C1/C(=C\C=C2/CCC[C@]3(C)[C@@H]([C@H](C)OCCC(C)(C)O)CC[C@@H]23)C[C@@H](O)C[C@@H]1O	nt	nt	nt	?	15µM*	nt
Cc1[nH]c2ccc(C(=O)N3CCN(c4cccc(Cl)c4)CC3)cc2c1C	7.31µM*	0.0	-17.8%	6.51µM*	6.51µM*	?
CCCCCN(C(=O)CCC(=O)OCc1ccc(C(C)(C)C)cc1)c1c(N)n(CCCC)c(=O)[nH]c1=O	?	i	-2.6%	?	?	-27.4%
O=C(CCN1CCOCC1)Nc1cc(C(=O)Nc2ccc(Cl)cc2)ccc1N1CC2CC(C1)c1cccc(=O)n1C2 (stereo unspecified)	-10.5%	-63.1*	21.4%	-26.1%	?	-18.1%
COc1ccc(N2CCN(C(=O)Cc3coc4cc(C)ccc34)CC2)cc1	1.0%	19.2	-16.8%	-9.2%	-0.3%	-1.3%
Cc1cccc(CC(=O)N2CCCCC2c2noc(COc3ccc(F)cc3)n2)c1 (stereo unspecified)	nt	nt	2.5%	nt	nt	nt
CSc1cccc(N2CC(C(=O)Nc3cccc(S(=O)(=O)N4CCCC4)c3)CC2=O)c1 (stereo unspecified)	-9.2%	5.8	28.2µM*	14.6µM*	20.6µM*	-0.4%
CCOc1ccc(-c2cc(C(=O)NCCc3ccc(OC)c(OC)c3)[nH]n2)cc1	nt	nt	6.8%	?	?	nt
COc1ccccc1NC(=O)c1c(NC(=O)c2ccco2)sc2c1CCC2	18.5%	-17.6	2.7%	?	?	-0.5%
CCc1nc2cc(N3CCC(C(=O)O)CC3)cnc2nc1CC	nt	nt	-11.6%	nt	nt	nt
CCCc1nc(SC)ncc1C(=O)Nc1ccccc1F	nt	nt	-21.3%	nt	nt	nt
